Results on 4 molecules are retold here after ChEMBL document CHEMBL2218924, “A broad activity screen in support of a chemogenomic map for kinase signalling research and drug discovery” (Biochem J, 2013).

The target of test [1] is Serine/threonine-protein kinase SIK1 (Homo sapiens) (UniProt P57059). To be noted: at 10 µM.
For test [2], the target named is SRSF protein kinase 2 (Homo sapiens) (UniProt P78362). To be noted: at 1 µM.
The target is the same in test [3]. To be noted: at 10 µM.
For test [4], the target named is Serine/threonine-protein kinase 33 (Homo sapiens) (UniProt Q9BYT3). To be noted: at 1 µM.
Test [5] deals with Serine/threonine-protein kinase PLK2 (Homo sapiens) (UniProt Q9NYY3). To be noted: at 1 µM.
Test [6] has the same target. To be noted: at 10 µM.
Test [7] concerns the target T1, Mitogen-activated protein kinase kinase kinase 7 (Homo sapiens) (UniProt O43318).
T1 sequence (whole entry): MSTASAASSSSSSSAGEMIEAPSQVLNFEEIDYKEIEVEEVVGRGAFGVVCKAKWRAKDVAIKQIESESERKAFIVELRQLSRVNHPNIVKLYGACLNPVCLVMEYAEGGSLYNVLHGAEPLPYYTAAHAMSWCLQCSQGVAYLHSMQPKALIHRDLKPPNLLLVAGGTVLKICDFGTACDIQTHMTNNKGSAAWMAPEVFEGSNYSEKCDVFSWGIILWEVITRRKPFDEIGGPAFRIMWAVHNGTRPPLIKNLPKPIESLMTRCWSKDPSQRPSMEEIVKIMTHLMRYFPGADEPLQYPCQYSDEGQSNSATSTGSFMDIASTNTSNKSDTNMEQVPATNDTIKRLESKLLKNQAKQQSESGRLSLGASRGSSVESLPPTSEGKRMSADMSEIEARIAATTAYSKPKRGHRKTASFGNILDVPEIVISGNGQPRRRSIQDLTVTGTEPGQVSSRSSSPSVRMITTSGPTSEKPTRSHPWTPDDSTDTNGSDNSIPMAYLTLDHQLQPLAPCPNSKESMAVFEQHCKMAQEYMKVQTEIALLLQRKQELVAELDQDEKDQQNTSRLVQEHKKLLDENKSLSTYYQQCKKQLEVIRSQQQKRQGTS
To be noted: at 1 µM.

Test [8] has as its target T1, Mitogen-activated protein kinase kinase kinase 7 (Homo sapiens). To be noted: at 10 µM.
Test [9] has as its target T2, Serine/threonine-protein kinase TAO1 (Homo sapiens) (UniProt Q7L7X3).
T2 sequence (whole entry): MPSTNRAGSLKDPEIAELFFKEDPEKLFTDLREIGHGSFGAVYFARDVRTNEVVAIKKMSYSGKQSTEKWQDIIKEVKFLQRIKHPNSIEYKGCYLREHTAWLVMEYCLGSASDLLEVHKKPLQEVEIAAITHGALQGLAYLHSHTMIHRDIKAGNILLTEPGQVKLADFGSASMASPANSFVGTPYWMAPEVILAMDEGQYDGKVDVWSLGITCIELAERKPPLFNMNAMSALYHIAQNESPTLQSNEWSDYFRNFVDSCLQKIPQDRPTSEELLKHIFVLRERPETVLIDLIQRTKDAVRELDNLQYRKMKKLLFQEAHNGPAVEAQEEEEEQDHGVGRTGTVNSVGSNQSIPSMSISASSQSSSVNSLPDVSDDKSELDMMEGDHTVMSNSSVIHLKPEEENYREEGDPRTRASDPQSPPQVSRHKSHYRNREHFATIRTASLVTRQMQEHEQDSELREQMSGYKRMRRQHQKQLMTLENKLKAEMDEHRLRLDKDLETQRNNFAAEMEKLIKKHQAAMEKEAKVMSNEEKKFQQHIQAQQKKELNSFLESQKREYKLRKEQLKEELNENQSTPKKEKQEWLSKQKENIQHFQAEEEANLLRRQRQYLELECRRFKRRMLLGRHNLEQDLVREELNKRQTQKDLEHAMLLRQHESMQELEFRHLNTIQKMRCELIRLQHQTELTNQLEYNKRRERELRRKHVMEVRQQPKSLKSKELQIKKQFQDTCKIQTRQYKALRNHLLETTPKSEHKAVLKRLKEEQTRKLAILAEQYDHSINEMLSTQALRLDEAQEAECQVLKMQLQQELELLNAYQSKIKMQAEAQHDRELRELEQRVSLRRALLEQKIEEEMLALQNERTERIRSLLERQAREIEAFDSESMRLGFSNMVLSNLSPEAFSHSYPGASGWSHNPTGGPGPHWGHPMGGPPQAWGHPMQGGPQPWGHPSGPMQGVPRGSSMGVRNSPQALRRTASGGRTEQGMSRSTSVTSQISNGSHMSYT
To be noted: at 1 µM.

Test [10] deals with T2, Serine/threonine-protein kinase TAO1 (Homo sapiens). To be noted: at 10 µM.
Test [11] has as its target T3, Serine/threonine-protein kinase TAO2 (Homo sapiens) (UniProt Q9UL54).
T3 sequence (whole entry): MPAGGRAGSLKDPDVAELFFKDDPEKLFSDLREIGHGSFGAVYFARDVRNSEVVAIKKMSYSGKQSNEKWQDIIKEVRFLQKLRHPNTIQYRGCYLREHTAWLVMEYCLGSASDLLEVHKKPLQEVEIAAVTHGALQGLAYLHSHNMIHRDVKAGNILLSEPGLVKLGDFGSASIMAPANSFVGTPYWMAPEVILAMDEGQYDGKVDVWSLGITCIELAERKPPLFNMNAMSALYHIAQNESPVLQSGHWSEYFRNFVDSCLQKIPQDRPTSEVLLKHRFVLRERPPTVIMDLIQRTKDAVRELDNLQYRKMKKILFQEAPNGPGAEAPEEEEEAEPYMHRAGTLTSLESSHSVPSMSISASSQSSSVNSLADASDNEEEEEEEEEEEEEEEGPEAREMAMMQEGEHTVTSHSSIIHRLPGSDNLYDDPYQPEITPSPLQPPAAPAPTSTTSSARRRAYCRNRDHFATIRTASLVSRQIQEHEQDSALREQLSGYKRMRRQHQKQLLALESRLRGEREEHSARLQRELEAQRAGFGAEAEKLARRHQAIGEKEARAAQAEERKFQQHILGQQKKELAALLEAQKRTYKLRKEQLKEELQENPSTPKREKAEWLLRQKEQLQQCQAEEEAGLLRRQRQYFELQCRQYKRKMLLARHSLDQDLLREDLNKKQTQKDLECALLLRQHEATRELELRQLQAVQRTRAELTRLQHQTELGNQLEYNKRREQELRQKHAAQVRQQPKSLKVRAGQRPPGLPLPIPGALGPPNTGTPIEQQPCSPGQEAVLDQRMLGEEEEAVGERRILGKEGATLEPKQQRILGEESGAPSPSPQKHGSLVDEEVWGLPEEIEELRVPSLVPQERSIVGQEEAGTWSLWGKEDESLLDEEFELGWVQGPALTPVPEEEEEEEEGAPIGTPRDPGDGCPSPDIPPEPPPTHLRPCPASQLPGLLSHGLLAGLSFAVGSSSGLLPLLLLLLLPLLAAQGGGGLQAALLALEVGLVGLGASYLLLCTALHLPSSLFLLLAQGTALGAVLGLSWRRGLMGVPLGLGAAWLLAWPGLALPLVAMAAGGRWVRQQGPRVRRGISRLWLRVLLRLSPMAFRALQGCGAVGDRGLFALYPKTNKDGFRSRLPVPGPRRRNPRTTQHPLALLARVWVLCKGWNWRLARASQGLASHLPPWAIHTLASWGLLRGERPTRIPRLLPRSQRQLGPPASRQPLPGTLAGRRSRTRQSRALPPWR
To be noted: at 10 µM.

Test [12] deals with T4, Serine/threonine-protein kinase TAO3 (Homo sapiens) (UniProt Q9H2K8).
T4 sequence (whole entry): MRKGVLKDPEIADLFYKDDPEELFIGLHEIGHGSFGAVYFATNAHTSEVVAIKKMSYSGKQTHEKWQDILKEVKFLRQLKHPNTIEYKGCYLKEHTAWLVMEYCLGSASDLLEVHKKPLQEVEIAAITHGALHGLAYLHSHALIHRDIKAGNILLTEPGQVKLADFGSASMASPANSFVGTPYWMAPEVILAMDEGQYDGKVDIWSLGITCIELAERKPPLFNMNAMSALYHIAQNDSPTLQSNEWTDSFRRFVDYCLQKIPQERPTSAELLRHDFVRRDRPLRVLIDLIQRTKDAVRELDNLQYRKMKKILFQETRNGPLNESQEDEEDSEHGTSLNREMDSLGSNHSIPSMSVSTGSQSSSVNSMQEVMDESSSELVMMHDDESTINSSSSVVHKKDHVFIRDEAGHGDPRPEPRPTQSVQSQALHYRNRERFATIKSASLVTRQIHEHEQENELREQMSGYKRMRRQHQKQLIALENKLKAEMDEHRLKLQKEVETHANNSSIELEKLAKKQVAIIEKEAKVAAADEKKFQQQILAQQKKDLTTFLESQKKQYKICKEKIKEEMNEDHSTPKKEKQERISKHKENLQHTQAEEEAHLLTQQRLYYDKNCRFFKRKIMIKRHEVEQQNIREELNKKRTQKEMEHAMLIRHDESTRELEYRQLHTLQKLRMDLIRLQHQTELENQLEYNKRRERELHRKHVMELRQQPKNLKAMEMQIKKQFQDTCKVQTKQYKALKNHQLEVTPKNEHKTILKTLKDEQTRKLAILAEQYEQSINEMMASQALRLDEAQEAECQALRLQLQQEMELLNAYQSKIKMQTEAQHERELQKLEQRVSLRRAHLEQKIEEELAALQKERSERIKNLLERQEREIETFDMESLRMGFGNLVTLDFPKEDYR
To be noted: at 1 µM.

Test [13] concerns the target T4, Serine/threonine-protein kinase TAO3 (Homo sapiens). To be noted: at 10 µM.
The target in test [14] is T5, Serine/threonine-protein kinase TBK1 (Homo sapiens) (UniProt Q9UHD2).
T5 sequence (whole entry): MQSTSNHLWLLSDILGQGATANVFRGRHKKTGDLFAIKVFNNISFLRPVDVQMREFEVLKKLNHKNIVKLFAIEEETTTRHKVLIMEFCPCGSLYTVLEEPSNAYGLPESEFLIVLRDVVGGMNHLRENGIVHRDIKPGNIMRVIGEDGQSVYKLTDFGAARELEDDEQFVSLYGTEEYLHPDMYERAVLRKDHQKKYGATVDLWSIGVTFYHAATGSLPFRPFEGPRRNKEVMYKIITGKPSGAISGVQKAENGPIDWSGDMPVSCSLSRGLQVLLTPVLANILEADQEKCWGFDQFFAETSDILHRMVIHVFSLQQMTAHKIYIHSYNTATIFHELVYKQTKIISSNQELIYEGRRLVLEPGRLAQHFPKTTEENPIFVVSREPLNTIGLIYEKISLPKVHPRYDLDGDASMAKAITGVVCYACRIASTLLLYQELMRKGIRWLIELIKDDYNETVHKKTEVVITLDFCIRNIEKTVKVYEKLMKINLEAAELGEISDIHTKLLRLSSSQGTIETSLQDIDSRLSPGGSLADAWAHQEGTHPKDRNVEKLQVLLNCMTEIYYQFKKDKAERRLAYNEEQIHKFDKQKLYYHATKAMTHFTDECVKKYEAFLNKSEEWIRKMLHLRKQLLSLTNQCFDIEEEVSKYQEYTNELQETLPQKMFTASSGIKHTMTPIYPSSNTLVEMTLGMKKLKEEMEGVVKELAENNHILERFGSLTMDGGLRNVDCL
To be noted: at 1 µM.

The target in test [15] is SRSF protein kinase 1 (Homo sapiens) (UniProt Q96SB4). To be noted: at 1 µM.
Test [16] addresses Serine/threonine-protein kinase 33 (Homo sapiens) (UniProt Q9BYT3). To be noted: at 10 µM.
Test [17] has as its target Tyrosine-protein kinase SYK (Homo sapiens) (UniProt P43405). To be noted: at 1 µM.
The target is the same in test [18]. To be noted: at 10 µM.
The target of test [19] is T3, Serine/threonine-protein kinase TAO2 (Homo sapiens). To be noted: at 1 µM.
Test [20] has as its target SRSF protein kinase 1 (Homo sapiens) (UniProt Q96SB4). To be noted: at 10 µM.

Sequence of SRSF protein kinase 1 (Homo sapiens) (Q96SB4 whole entry): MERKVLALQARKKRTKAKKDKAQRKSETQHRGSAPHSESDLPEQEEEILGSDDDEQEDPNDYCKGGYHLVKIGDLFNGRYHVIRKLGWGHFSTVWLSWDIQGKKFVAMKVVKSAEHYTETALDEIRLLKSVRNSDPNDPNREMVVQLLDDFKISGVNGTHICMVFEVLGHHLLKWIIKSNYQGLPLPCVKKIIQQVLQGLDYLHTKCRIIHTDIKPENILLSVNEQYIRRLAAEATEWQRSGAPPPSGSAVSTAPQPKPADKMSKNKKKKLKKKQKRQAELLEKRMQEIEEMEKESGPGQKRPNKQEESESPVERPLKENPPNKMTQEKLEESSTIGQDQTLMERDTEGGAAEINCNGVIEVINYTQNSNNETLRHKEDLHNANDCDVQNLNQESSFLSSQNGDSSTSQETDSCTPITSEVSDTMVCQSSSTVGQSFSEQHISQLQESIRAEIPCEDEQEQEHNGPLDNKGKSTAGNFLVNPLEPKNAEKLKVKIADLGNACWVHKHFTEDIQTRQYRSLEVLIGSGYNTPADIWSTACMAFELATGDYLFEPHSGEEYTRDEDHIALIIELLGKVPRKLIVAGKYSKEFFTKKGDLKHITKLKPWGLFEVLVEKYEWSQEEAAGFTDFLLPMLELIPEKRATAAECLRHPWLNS
Sequence of SRSF protein kinase 2 (Homo sapiens) (P78362 whole entry, looked up): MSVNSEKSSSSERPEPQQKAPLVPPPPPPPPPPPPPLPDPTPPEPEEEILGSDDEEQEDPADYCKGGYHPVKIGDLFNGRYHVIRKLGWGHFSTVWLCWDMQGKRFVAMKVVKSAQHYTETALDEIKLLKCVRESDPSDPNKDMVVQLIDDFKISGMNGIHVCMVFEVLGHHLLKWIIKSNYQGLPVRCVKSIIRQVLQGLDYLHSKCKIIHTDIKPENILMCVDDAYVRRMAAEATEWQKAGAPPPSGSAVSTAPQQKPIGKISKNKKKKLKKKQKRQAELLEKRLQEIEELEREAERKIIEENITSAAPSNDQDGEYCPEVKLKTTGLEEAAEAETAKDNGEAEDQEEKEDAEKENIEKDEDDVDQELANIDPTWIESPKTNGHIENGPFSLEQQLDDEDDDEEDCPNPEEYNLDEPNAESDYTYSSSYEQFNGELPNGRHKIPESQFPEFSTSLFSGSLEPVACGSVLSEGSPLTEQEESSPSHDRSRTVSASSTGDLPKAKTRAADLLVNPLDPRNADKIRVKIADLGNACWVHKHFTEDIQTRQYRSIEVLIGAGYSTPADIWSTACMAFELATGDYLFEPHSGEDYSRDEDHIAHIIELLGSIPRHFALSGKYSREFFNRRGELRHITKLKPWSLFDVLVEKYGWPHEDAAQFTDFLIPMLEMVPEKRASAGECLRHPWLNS
Sequence of Serine/threonine-protein kinase 33 (Homo sapiens) (Q9BYT3 whole entry, looked up): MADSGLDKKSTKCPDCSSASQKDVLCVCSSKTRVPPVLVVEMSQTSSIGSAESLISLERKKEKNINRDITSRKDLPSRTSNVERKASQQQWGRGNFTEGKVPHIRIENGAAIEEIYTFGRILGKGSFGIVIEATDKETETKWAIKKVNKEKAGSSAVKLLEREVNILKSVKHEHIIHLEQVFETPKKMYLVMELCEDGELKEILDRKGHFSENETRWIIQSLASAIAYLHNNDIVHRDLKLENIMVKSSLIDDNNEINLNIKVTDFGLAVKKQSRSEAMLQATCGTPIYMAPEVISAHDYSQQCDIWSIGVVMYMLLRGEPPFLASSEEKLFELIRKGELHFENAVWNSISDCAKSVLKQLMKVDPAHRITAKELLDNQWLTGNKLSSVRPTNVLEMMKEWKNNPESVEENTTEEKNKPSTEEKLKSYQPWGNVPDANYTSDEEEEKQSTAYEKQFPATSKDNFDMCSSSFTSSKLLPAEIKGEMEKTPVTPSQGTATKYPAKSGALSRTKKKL
Sequence of Serine/threonine-protein kinase PLK2 (Homo sapiens) (Q9NYY3 whole entry, looked up): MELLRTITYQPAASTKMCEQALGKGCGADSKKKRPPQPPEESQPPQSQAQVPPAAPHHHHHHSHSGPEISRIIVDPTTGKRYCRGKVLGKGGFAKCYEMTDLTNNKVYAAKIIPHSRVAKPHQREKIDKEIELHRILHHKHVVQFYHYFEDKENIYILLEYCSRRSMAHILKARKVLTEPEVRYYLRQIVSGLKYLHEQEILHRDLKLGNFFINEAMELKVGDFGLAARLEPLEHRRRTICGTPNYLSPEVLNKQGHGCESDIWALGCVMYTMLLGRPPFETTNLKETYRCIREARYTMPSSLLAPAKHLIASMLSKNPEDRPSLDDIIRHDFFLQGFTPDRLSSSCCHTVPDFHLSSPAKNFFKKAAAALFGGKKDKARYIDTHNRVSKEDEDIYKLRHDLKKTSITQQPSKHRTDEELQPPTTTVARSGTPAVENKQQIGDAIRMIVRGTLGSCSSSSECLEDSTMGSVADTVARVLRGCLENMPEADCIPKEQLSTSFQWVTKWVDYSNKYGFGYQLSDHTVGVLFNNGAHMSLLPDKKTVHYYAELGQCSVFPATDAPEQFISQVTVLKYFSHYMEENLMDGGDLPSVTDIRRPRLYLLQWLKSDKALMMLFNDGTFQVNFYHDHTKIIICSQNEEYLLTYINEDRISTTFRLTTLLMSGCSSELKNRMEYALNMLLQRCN
Sequence of Serine/threonine-protein kinase SIK1 (Homo sapiens) (P57059 whole entry): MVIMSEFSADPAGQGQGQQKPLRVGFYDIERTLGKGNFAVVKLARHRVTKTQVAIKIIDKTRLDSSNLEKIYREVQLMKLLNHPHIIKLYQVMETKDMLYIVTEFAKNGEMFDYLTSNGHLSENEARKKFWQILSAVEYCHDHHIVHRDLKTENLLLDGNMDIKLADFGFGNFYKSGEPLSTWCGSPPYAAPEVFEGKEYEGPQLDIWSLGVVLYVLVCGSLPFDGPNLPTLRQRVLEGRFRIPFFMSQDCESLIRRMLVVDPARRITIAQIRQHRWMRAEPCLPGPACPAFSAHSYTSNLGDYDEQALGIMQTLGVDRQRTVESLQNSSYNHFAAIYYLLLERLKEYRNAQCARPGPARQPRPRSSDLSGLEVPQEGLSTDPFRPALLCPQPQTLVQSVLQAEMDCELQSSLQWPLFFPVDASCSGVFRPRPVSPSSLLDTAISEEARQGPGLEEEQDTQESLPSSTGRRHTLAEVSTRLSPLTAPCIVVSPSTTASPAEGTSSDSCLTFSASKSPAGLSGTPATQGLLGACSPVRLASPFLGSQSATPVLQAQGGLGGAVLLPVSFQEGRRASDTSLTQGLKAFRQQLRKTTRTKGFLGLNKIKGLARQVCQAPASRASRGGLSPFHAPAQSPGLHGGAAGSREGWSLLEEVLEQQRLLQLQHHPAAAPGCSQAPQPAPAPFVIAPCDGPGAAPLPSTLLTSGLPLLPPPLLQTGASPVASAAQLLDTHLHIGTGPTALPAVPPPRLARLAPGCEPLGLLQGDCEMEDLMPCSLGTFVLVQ

With `Cc1cccc(-c2[nH]c(C(C)(C)C)nc2-c2ccc3c(c2)OCO3)n1`, the residual activity in [1] is 62%; in test [2] it was 106%; in test [3], 98%; in [4], 93%; in test [5], 105%; in test [6] it was 100%. Further, the residual activity came out at 89% in [7]; 90% in test [8]; 103% in test [9]; 98% in [10]; 90% in test [11]; 101% in test [12]. Further, the residual activity in test [13] is 102%; in test [14] it was 73%.
For `CC(=O)c1ccc(N2CCOCC2)cc1O`, the residual activity in [1] came to 5%; in test [15] it was 98%; in test [2] it was 98%; in test [3], 95%; in [4], 92%; in [16], 105%. Further, the residual activity in [5] worked out at 103%; in test [6], 98%; in [17], 129%; in [18] it was 101%; in [7], 93%; in test [8] it was 90%. The residual activity worked out at 103% in test [9]; 95% in test [10]; 92% in test [19]; 94% in [11]; 101% in [12]; 91% in test [13]. The residual activity in test [14] worked out at 74%.
With `N#CC(C#N)=C(N)/C(C#N)=C/c1ccc(O)cc1`, the residual activity was determined as 75% in test [1]; 100% in [15]; 95% in test [20]; 97% in test [4]; 97% in test [16]; 63% in [6]. Also, the residual activity in test [17] was 116%; in test [18] it was 74%; in test [8], 89%; in test [10], 81%; in test [11], 87%; in test [12], 99%. For the same molecule, the residual activity in test [13] stood at 85%; in [14] it was 82%.
For `CN(C)CCCn1cc(C2=C(c3c[nH]c4ccccc34)C(=O)NC2=O)c2ccccc21`, the residual activity turned out to be 11% in test [1]; 130% in [15]; 63% in test [20]; 57% in test [3]; 79% in test [4]; 24% in [16]. For the same molecule, the residual activity amounted to 113% in [5]; 88% in [6]; 120% in [17]; 57% in test [18]; 103% in [7]; 64% in test [8]. The residual activity in [10] stood at 53%; in test [19] it was 101%; in test [11] it was 49%; in test [12], 88%; in test [13], 27%; in [14], 80%.
